# FBPA Giardia inh – inhibitors of Giardia lamblia fructose-1,6-bisphosphate aldolase. A8B2U2. purified Giardia FBPA. Potency, µM (titrated, usually from 59.6 µM), usual class: inhibitors. 0.71% of 290,000 active. AID 2451; also: nearly all actives have a fitted effect of over 55% in size
# Target sequence (A8B2U2 whole entry, looked up): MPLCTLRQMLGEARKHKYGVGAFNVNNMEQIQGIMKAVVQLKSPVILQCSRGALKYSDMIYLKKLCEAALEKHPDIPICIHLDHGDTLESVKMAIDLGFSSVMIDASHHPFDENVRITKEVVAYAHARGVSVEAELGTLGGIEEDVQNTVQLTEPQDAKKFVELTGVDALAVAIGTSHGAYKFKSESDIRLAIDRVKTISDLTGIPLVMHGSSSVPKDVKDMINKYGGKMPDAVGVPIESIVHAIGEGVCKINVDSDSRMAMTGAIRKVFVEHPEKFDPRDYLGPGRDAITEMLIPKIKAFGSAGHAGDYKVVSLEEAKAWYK
#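 40 nM FBPA preincubated 10 min at RT with compound (up to 57.5 uM final), then substrate plus GAPDH/TPI/NAD/arsenate coupling and diaphorase/resazurin added. Fluorescence read after 20 min at RT, 525/598 nm.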
# Pf growth 96h – P. falciparum growth inhibition at 96 hour, primary screen for plastid delayed-death inhibitors; P. falciparum luciferase reporter growth, 96 h; Potency, µM (highest dose often 28.7 µM), actives largely listed as inhibitors; 6.9% of 320,000 active
#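 Cell-based qHTS: luciferase-tagged P. falciparum in erythrocytes (2% hematocrit, 0.05% parasitemia final) incubated with compounds for 96 hours, 37 C, 5% CO2; luciferase detection reagent then added and luminescence measured.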
# HCMV inh – inhibitors of human cytomegalovirus. activity change, negative = inhibition, % at 57.5 µM. HFF cells, HCMV-luciferase reporter, 72 h; active compounds read low. 4.5% of 410,000 active; in the data active = activity change below about -60%; inconclusive = no clear call, values can overlap the other calls; inactive = above about -39%
#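 Luciferase read-out from HCMV-luciferase-infected HFFs (MOI 1 PFU/cell) 72 h post infection at 37C; compounds added after 16 h cell attachment; activity normalized between buffer-only basal and Salinomycin (10uM) inhibitor controls.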
# Pf growth 48h – inhibits P. falciparum growth in the first generation, 48 h. P. falciparum luciferase growth in erythrocytes, 48 h. Potency, µM (titrated, usually from 28.7 µM), actives largely listed as inhibitors. 5.9% of 310,000 active. AID 504832
#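 In quantitative HTS format, infected erythrocytes bearing luciferase-reporter parasites were treated for a single generation at 37 C. Luminescence after adding detection reagent served as the growth measure.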
# Sm TGR inh – S. mansoni TGR enzyme inhibition; Q962Y6; purified TGR, DTNB reduction, TNB absorbance 405 nm; Potency, µM (series often up to 114 µM), actives largely listed as inhibitors; 3% of 360,000 active; AID 485364; also: nearly all actives have a fitted effect of over 60% in size
#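 TGR 20 nM + NADPH 100 uM (dispensed conc.), cpd preinc 15 min RT; start with NADPH (500 uM addition) then DTNB (15 mM addition). Kinetic TNB absorbance, 405 nm filter. Four-parameter Hill fit across titration.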
# Hits are given with their value; – = inactive; ? = inconclusive; · = no result shown; [ ] = another dose, or the depositor's remark. Only some compounds are listed: those with a hit (about 14% of all), similar ones and a draw of the others. Unless noted, calls follow the shape of the dose curve; as a rule, active = well fitted curve in the direction sought with a large enough effect; inconclusive = small, poorly fitted or top-dose-only effect, or another doubt; inactive = no such curve, though single readings can be large; an effect the other way counts as inactive or inconclusive.
SMILES,FBPA Giardia inh,Pf growth 96h,HCMV inh,Pf growth 48h,Sm TGR inh
COc1ccc(N2CCN(CCCNC(=O)c3c(C)nn(-c4ccc(F)cc4)c3-n3cccc3)CC2)cc1,·,·,–,·,–
COc1ccc(S(=O)(=O)N2CCC3(CC2)OCCN3S(=O)(=O)c2cccs2)cc1OC,·,9.3µM,–,?,–
CC(=O)c1c2c(cc3ccc(Cl)cc13)CCC2,·,·,–,·,·
Cc1cc(/C=N/n2cnnc2)c(C)n1-c1ccc(Cl)cc1,–,–,–,–,–
CC(=O)NC12CC3CC(C1)CC(C(=O)OCC(=O)Nc1c(F)cccc1F)(C3)C2,·,6.6µM,–,?,–
CCC[C@H]1[C@@H](NS(=O)(=O)c2ccc(C)cc2)CC[C@@]23CCCN2C(=O)CCC[C@@H]13,·,·,-103,·,·
NC(=O)[C@H]1CC2(CC(c3cccc(NC(=O)COc4ccc(Cl)cc4)c3)=NO2)CN1C(=O)CC(c1ccccc1)c1ccccc1 (some centres undefined),–,?,–,?,–
O=C(/C=C/c1ccco1)Nc1cccc(S(=O)(=O)N2CCOCC2)c1,–,?,?,–,–
C/C=C/C=C/C(=O)N1CC[C@]23c4ccccc4N[C@H]4N(C)c5cccc6c5[C@]42CCN([C@H]6C2OC2(C)C)[C@H]13 (some centres undefined),–,–,–,12µM,?
CCOC(=O)C(=O)N(C)c1c(CC)nc2c(OCc3ccc(OC(F)F)cc3)cccn12,·,·,–,·,·
CN(c1ccc(OCC(=O)N2CCN(C/C=C/c3ccccc3)CC2)cc1)S(=O)(=O)c1cccs1,–,?,-82.5,9.28µM,?
O=C1CCC[C@H]2[C@@H](Cc3ccccc3)[C@@H](NS(=O)(=O)c3ccc([N+](=O)[O-])cc3)CC[C@]23CCCN13,·,·,–,·,·
O=C(O)CCCNC(=O)Cc1ccccc1,–,–,–,–,–
CCOC(=O)c1cnc(-n2nc(C)cc2C)nc1NCc1ccc2c(c1)OCO2,–,·,–,4.65µM,–
CCCCN1CC(=O)N2[C@H](c3ccc(Cl)cc3)[C@@H]3C(=O)N(CC)C(=O)[C@@H]3[C@]2(Cc2ccccc2)C1=O,–,–,–,–,–
Cc1cccc(OCCSc2nnc(-c3ccoc3C)n2C)c1,–,11.7µM,–,–,–
O=C(Cc1ccccc1)NCCSCc1ccco1,–,–,–,·,–
COc1ccc(C)cc1N(CC(=O)Nc1cccnc1)S(=O)(=O)c1ccccc1,–,–,–,?,–
O=C(COC(=O)c1ccc(O)cc1)Nc1ncc(Cl)cc1Cl,–,–,–,–,–
O=C(CCCCCN1C(=O)[C@@H]2Cc3ccccc3CN2C1=O)Nc1ccccc1Cl,–,?,–,?,–
Cc1cccc2c1NC1(CCCC1)CC2C (centres undefined),–,?,-63,–,?
O=C(NCCc1ccc(Cl)cc1)C(=O)NCC(c1ccco1)S(=O)(=O)c1cccs1 (centres undefined),·,·,–,·,39.8µM
Cc1cc(N/N=C/c2ccc(F)cc2)nc(-n2nc(C)cc2C)n1,–,1µM,-96,0.33µM,–
CC(C)CCNC(=O)NC(=O)COC(=O)CNC(=O)C1CCCCC1,–,–,–,?,–
O=C(Nc1cccc(C(F)(F)F)c1)Nc1ccc2nc([C@@H]3O[C@H](CO)[C@@H](O)[C@H](O)[C@H]3O)[nH]c2c1,·,·,–,·,·
SMILES,FBPA Giardia inh,Pf growth 96h,HCMV inh,Pf growth 48h,Sm TGR inh
CCC1CCCCN1CCCNC(=O)CCC(=O)N1CC(C)Oc2ccccc21 (centres undefined),–,?,–,–,–
CCC(=O)N1c2nc(-c3ccco3)nn2C2(CCCCC2)[C@@H]2CCCC[C@@H]21,·,·,–,·,40µM
O=C(Nc1ccccn1)C(=O)Nc1ccccn1,–,–,–,–,–
Fc1cccc(/C=N/Nc2ccc(Cl)nn2)c1,–,–,–,–,–
CCc1nn(C(CC)C(=O)NCc2ccc(F)cc2)c(=O)c2cc3occc3n12 (centres undefined),·,·,–,·,–
CC1CCCN(C2(O)C(=O)Nc3ccc([N+](=O)[O-])cc32)C1 (centres undefined),–,–,-63.2,–,–
Cc1cccc(C(=O)Oc2ccc(/C=N/NC(=O)c3ccncc3)cc2)c1,–,11.7µM,–,11.7µM,–
COc1ccc(S(=O)(=O)N2CCN(C(=O)CCNC(=O)c3ccccc3Cl)CC2)cc1,·,?,-98,?,–

# Bioassay records: PubChem BioAssay, National Center for Advancing Translational Sciences (NCATS)
